Results on 40 compounds are retold here after PubChem BioAssay (EPA / NIEHS).

Records with an inconclusive call do not appear. Active and inactive are the calls of the source. Rule for the calls: active = hit-call score of the fitted dose curve at least 0.9, where 1 is the maximum; inconclusive = response in the unintended direction; inactive = score below 0.9.

For orientation: AC50 means the midpoint of the concentration-response curve, whichever way the signal moves.

Sequence of Hepatocyte nuclear factor 4-alpha (Homo sapiens) (P41235 whole entry, looked up): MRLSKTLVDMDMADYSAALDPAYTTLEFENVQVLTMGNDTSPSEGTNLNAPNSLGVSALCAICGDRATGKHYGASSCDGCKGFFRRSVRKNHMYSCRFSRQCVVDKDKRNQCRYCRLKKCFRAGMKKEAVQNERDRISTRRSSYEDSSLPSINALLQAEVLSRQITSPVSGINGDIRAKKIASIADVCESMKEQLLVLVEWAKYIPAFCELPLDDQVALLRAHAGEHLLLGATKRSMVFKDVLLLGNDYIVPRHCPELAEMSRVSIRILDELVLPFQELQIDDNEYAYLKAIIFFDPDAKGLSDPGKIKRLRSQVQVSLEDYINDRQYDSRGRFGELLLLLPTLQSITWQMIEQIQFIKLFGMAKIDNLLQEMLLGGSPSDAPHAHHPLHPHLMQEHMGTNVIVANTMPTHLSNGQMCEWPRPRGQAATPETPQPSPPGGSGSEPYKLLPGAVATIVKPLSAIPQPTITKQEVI

This experiment addresses Hepatocyte nuclear factor 4-alpha (Homo sapiens) (UniProt P41235). Briefly: ATG_HNF4a_TRANS: Attagene TRANS-FACTORIAL HepG2 Assay for human Hepatocyte Nuclear Factor 4 alpha (HNF4a) (AID 2282982). The note with it: HepG2 HNF4a transactivation reporter, mRNA readout. As to the method:
ATG_TRANS is a cell-based, multiplexed-readout assay that uses HepG2, a human liver cell line, with measurements taken at 24 hours after chemical dosing in a 24-well plate.ATG_HNF4a_TRANS is one of 30 assay component(s) measured or calculated from the ATG_TRANS assay. It is designed to make measurements of mRNA induction, a form of inducible reporter, as detected with fluorescence intensity signals by Reverse transcription polymerase chain reaction (RT-PCR) and Capillary electrophoresis technology.Data from the assay component ATG_HNF4a_TRANS was analyzed into 1 assay endpoint. This assay endpoint, ATG_HNF4a_TRANS, was analyzed in the positive analysis fitting direction relative to DMSO as the negative control and baseline of activity. Using a type of inducible reporter, measures of mRNA for gain-of-signal activity can be used to understand the reporter gene at the transcription factor-level as they relate to the gene HNF4A. Furthermore, this assay endpoint can be referred to as a primary readout, because this assay has produced multiple assay endpoints where this one serves a reporter gene function. To generalize the intended target to other relatable targets, this assay endpoint is annotated to the nuclear receptor intended target family, where the subfamily is orphan.
Human liver HepG2 cells are transiently transfected with multiple reporter transcription units (MRTUs) in 6-well plates using FuGene 6 reagent (Roche; 3 ml FuGene/1 mg DNA). The MRTU constructs are regulated by a cis-regulating element (promoter). […] A major difference between the CIS and TRANS system is that in CIS activities of endogenous TFs are measured, whereas the TRANS assay evaluates changes in activities of exogenous, chimeric NR-Gal4 proteins. […] At the end of 24 hour incubation, total RNA was isolated using TriZol reagent (Invitrogen). The isolated RNA is then reverse-transcribed using oligo(dT) primer and Mo-MLV reverse transcriptase (Invitrogen) with DNAse I (Ambion) treatment for 30 min. The one-tenth of the produced cDNA was amplified by PCR using Taq DNA polymerase (Invitrogen) and two reporter sequence-specific primers. The PCR products were fluorescently labeled by primer extension with 6-arboxyfluorescein (6-FAM) 5'-labeled reporter sequence-specific primer (2 min at 95 C, 20 s at 68 C and 10 min at 72 C) and these products were digested with 5U of HpaI (New England Biolabs) for 2h at 37 C. The fragments were purified using Qiaquick PCR columns (Qiagen), analyzed on an ABI 3130xL genetic analyzer (Applied Biosystems) with peak positions identified by using a set of X-rhodamine (ROX)-labeled MapMarker1000 molecular weight standards (BioVentures). The raw capillary electrophoresis data was processed using Attagraph software (Attagene).
Turning to `O=C(O)c1cc[c]([Hg][Cl])cc1`, the compound was called inactive.

On to `CNC(=O)Oc1cc(C)c(SC)c(C)c1`, for which the compound was classed as inactive.

In the case of `Cc1ccc(N(SC(F)(Cl)Cl)S(=O)(=O)N(C)C)cc1`, the result was inactive.

Regarding `C[N+](=O)[O-]`, the compound was called inactive.

Take `NNc1ccccc1`: the result was inactive.

As for `C[N+](C)(C)CC(=O)O`, the result was inactive.

Turning to `C[C@]12CC[C@H](O)C[C@H]1CC[C@@H]1[C@@H]2C[C@@H](O)[C@]2(C)[C@@H](C3=CC(=O)OC3)CC[C@]12O`, the compound was classed as inactive.

On to `CC1OC(C)OC(C)O1` (stereo not given), for which the outcome was inactive.

In the case of `O=C(O)CCCc1ccc(N(CCCl)CCCl)cc1`, the result was inactive.

For `Cc1ncc(C[n+]2csc(CCO)c2C)c(N)n1`, the call was inactive.

As for `O=S(=O)(c1ccccc1)c1ccccc1`, the result was inactive.

As for `Cc1cc(C)c(C2=C(OC(=O)CC(C)(C)C)C3(CCCC3)OC2=O)c(C)c1`, the call was inactive.

With `CCc1cc(C)cc(CC)c1-c1c(OC(=O)C(C)(C)C)n2n(c1=O)CCOCC2`, the compound was classed as inactive.

`O=[N+]([O-])O.O=[N+]([O-])O.[Cd]`: the compound was called inactive.

For `CC(=O)/C=C/c1ccccc1`, the compound was called inactive.

`N#Cc1cc(I)c(O)c(I)c1`: the outcome was inactive.

Consider `O=P(O)(Oc1ccccc1)Oc1ccccc1`, for which the compound was called inactive.

For the compound `CCCC=NO`, the compound was classed as inactive.

Consider `Clc1ccc(-c2ccccc2)cc1`, for which the outcome was inactive.

For the compound `CCOC(=O)NC(=S)Nc1ccccc1NC(=S)NC(=O)OCC`, the result was inactive.

Consider `C=CC(=O)OCCO`, for which the compound was classed as inactive.

As to `O=C(NC(=O)c1c(F)cccc1F)Nc1ccc(Oc2ccc(C(F)(F)F)cc2Cl)cc1F`, the call was inactive.

In the case of `Oc1ccc(Cl)cc1`, the result was inactive.

`C=Cc1cccc(CCl)c1`: the result was inactive.

As for `CCC(=O)c1ccc(Cl)cc1`, the result was inactive.

Take `CCC1CCC(=O)O1` (stereo not given): the compound was classed as inactive.

Turning to `O=[N+]([O-])O`, the outcome was inactive.

For `O=C(CCl)c1ccccc1`, the result was inactive.

For `[CH3][Sn]([Cl])([Cl])[Cl]`, the compound was classed as inactive.

As to `BrCBr`, the compound was called inactive.

With `c1cc(OCC2CO2)ccc1Cc1ccc(OCC2CO2)cc1` (stereo not given), the compound was called inactive.

For `Cl/C=C\CCl`, the call was inactive.

Regarding `N#Cc1cccc(C#N)c1`, the call was inactive.

Turning to `CCC(C)c1cc(C(C)(C)C)cc(-n2nc3ccccc3n2)c1O` (stereo not given), the result was inactive.

Turning to `COc1cc(OC)c(OC)cc1C=O`, the call was inactive.

With `CC=Cc1ccc2c(c1)OCO2`, the compound was called inactive.

`CC(C)C#N`: the compound was classed as inactive.

In the case of `CC(=O)C=Cc1ccccc1`, the compound was classed as inactive.

As for `CC1(C)CC(=O)CC(C)(C)N1[O]`, the outcome was inactive.

As for `CCCCCCCCCCCCCCCC[N+](C)(C)C`, the half-maximal activity concentration (AC50) is 27.6 µM (active).
